Source: PubChem BioAssay AID1211 (NMMLSC, 2008)
Active and inactive are the calls of the source. How the calls were made is not given here.

target: Estrogen receptor (Homo sapiens) (UniProt P03372); test: ERalpha ligand binders by competition, primary screen, cell-based, Cos7 ERalpha-GFP, flow cytometry (AID 1211); conditions: fluorescent ligand competition, at 10 µM, active compounds read high;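 further: 0% = DMSO vehicle wells and 100% = no E2-Alexa633 signal left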
Sequence (P03372 whole entry, looked up): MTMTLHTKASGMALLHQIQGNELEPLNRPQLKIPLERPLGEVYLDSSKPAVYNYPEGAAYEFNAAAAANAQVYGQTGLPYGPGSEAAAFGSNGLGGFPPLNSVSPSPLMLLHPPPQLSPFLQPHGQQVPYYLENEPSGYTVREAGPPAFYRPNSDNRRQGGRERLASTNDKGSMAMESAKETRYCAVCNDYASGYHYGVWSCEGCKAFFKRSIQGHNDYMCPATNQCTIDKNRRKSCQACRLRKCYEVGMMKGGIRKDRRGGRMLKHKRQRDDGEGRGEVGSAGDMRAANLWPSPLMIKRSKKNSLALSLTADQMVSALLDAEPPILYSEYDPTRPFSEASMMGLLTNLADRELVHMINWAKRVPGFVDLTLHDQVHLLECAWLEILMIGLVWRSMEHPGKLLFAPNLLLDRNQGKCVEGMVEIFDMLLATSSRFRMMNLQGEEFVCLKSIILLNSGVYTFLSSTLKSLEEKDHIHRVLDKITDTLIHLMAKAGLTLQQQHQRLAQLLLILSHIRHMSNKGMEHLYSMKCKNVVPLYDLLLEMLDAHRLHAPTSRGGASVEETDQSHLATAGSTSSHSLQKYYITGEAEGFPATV

Row | SMILES | inhibition of ligand binding
1 | CC1CCCC(C)N1Cc1c(O)ccc2c3c(c(=O)oc12)CCC3 (stereo not drawn) | 13% (inactive)
2 | Cc1cc(C)c2c(c1)[C@@H]1C=CC[C@@H]1[C@H](c1ccc(S(=O)(=O)N3CCOCC3)cc1)N2 | 66% (active)
3 | COc1ccc(NS(=O)(=O)c2ccc3c(c2)[C@H]2C=CC[C@H]2[C@@H](c2ccc(F)cc2)N3)cc1 | 14% (inactive)
4 | CCOc1cc2c(cc1OCC)C(C(CC)CC)NCC2 (stereo not drawn) | 0% (inactive)
5 | Cc1noc(C)c1CSCC(=O)OCC(=O)Nc1sccc1C#N | 2% (inactive)
6 | COc1ccc(NS(=O)(=O)c2ccc3c(c2)[C@H]2C=CC[C@H]2[C@@H](c2ccc(C(=O)O)cc2)N3)cc1 | 100% (active)
7 | O=C1CC(c2ccncc2)c2cc3c(cc2N1)OCCO3 (stereo not drawn) | 0% (inactive)
8 | CC1(C)CC(=O)c2cn(-c3ccc(Cl)cc3)c(=N)c(C#N)c2C1 | 35% (inactive)
